Records with an inconclusive call do not appear. Entries that show only a call come without a potency. Active and inactive are the calls of the source. Calls come from the whole dose curve; as a rule, active = well fitted cell-killing curve with a large enough effect; inconclusive = small, poorly fitted or top-dose-only effect, or effect the other way; inactive = flat fitted curve, though single readings scatter.

The first experiment concerns C33A. Description: Primary qHTS to identify gynecologic anti-cancer compounds using libraries of approved drugs and bioactive compounds (AID 1345084). Note: nearly all actives have a fitted effect of over 55% in size. Particulars: Gynecologic cancer cell panel viability, ATPlite luminescence, 48 h; series mostly up to 57.5 µM. The gist of the method: (§1)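 Five-point cytotoxicity, 48 h drug exposure at 37 C, 5% CO2, on cells seeded 16 h beforehand. ATP content read by ATPlite luminescence.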
(Quantitative high-throughput screening tests each substance at several concentrations.)
As to `CN(C)c1ccc(C2Nc3ccc4ccccc4c3C3=C2C(=O)CC(C)(C)C3)cc1Br` (configuration not stated), the Potency result was “inactive”.

For `COc1ccc2nc(S(=O)Cc3ncc(C)c(OC)c3C)[nH]c2c1` (configuration not stated), the Potency result is “inactive”.

With `CCC(C)n1ncn(-c2ccc(N3CCN(c4ccc(OC[C@H]5CO[C@](Cn6cncn6)(c6ccc(Cl)cc6Cl)O5)cc4)CC3)cc2)c1=O` (some centres not stated), the Potency result was “inactive”.

As to `Cc1ccnc(NS(=O)(=O)c2ccc(NC(=O)Nc3ccc(S(=O)(=O)Nc4nccc(C)n4)cc3)cc2)n1`, the Potency result was “inactive”.

As to `OC(CN1CCC(Cc2ccc(F)cc2)CC1)c1ccc(Cl)cc1` (configuration not stated), the Potency result was “inactive”.

Take `NC(=O)c1cnccn1`: the Potency result was “inactive”.

Consider `CC[C@@H](C)[C@H](NC(=O)[C@H](CC1CCCCC1)NC(=O)c1ccno1)C(=O)N1CCC2(CCc3ccccc32)CC1`, for which the Potency entry was “inactive”.

For the molecule `Cc1ccc(N(CC2=NCCN2)c2cccc(O)c2)cc1`, the Potency entry was “inactive”.

Take `C[C@@H]1CN(Cc2ccc(F)cc2)[C@@H](C)CN1C(=O)c1cc2c(C(=O)C(=O)N(C)C)cn(C)c2cc1Cl`: the Potency entry was “inactive”.

In the case of `Cc1cn[nH]c1`, the Potency result is “inactive”.

Turning to `Cc1n[nH]c(C)c1Cc1sc2c(c1C(=O)N1C[C@H](O)CO1)c(=O)n(C)c(=O)n2CC(C)C`, the Potency result is “inactive”.

`CCCc1nn(C)c2c(=O)[nH]c(-c3cc(S(=O)(=O)N4CCN(C)CC4)ccc3OCC)nc12`: the Potency entry is “inactive”.

On to `NNCCc1ccccc1`, for which the Potency result was “inactive”.

In another experiment the test system is CAOV3. The description is as above. The conditions noted are these: Gynecologic cancer cell panel viability, ATPlite luminescence, 48 h; series mostly up to 57.5 µM. The gist of the method:
as §1
Background: ATP-based viability assays read luminescence as a measure of living cells.
Turning to `CN(C)c1ccc(C2Nc3ccc4ccccc4c3C3=C2C(=O)CC(C)(C)C3)cc1Br` (configuration not stated), the Potency entry was “inactive”.

`COc1ccc2nc(S(=O)Cc3ncc(C)c(OC)c3C)[nH]c2c1` (configuration not stated): the Potency result is “inactive”.

Regarding `CCC(C)n1ncn(-c2ccc(N3CCN(c4ccc(OC[C@H]5CO[C@](Cn6cncn6)(c6ccc(Cl)cc6Cl)O5)cc4)CC3)cc2)c1=O` (some centres not stated), the Potency result was “inactive”.

As for `Cc1ccnc(NS(=O)(=O)c2ccc(NC(=O)Nc3ccc(S(=O)(=O)Nc4nccc(C)n4)cc3)cc2)n1`, the Potency entry is “inactive”.

On to `OC(CN1CCC(Cc2ccc(F)cc2)CC1)c1ccc(Cl)cc1` (configuration not stated), for which the Potency entry is “inactive”.

As to `NC(=O)c1cnccn1`, the Potency result was “inactive”.

As for `CC[C@@H](C)[C@H](NC(=O)[C@H](CC1CCCCC1)NC(=O)c1ccno1)C(=O)N1CCC2(CCc3ccccc32)CC1`, the Potency result was “inactive”.

As for `Cc1ccc(N(CC2=NCCN2)c2cccc(O)c2)cc1`, the Potency result is “inactive”.

For `C[C@@H]1CN(Cc2ccc(F)cc2)[C@@H](C)CN1C(=O)c1cc2c(C(=O)C(=O)N(C)C)cn(C)c2cc1Cl`, the Potency entry was “inactive”.

As for `Cc1cn[nH]c1`, the Potency entry was “inactive”.

In the case of `Cc1n[nH]c(C)c1Cc1sc2c(c1C(=O)N1C[C@H](O)CO1)c(=O)n(C)c(=O)n2CC(C)C`, the Potency entry was “inactive”.

In the case of `CCCc1nn(C)c2c(=O)[nH]c(-c3cc(S(=O)(=O)N4CCN(C)CC4)ccc3OCC)nc12`, the Potency result was “inactive”.

Turning to `NNCCc1ccccc1`, the Potency result is “inactive”.

The subject of another experiment is CASKI. The description is as above. Particulars: Gynecologic cancer cell panel viability, ATPlite luminescence, 48 h; series mostly up to 57.5 µM. An outline of the steps:
as §1
With `CN(C)c1ccc(C2Nc3ccc4ccccc4c3C3=C2C(=O)CC(C)(C)C3)cc1Br` (configuration not stated), the Potency result is “inactive”.

With `COc1ccc2nc(S(=O)Cc3ncc(C)c(OC)c3C)[nH]c2c1` (configuration not stated), the Potency result was “inactive”.

With `CCC(C)n1ncn(-c2ccc(N3CCN(c4ccc(OC[C@H]5CO[C@](Cn6cncn6)(c6ccc(Cl)cc6Cl)O5)cc4)CC3)cc2)c1=O` (some centres not stated), the Potency entry is “inactive”.

In the case of `Cc1ccnc(NS(=O)(=O)c2ccc(NC(=O)Nc3ccc(S(=O)(=O)Nc4nccc(C)n4)cc3)cc2)n1`, the Potency result is “inactive”.

Regarding `OC(CN1CCC(Cc2ccc(F)cc2)CC1)c1ccc(Cl)cc1` (configuration not stated), the Potency entry was “inactive”.

For `NC(=O)c1cnccn1`, the Potency result is “inactive”.

As for `CC[C@@H](C)[C@H](NC(=O)[C@H](CC1CCCCC1)NC(=O)c1ccno1)C(=O)N1CCC2(CCc3ccccc32)CC1`, the Potency entry is “inactive”.

On to `Cc1ccc(N(CC2=NCCN2)c2cccc(O)c2)cc1`, for which the Potency entry was “inactive”.

Take `C[C@@H]1CN(Cc2ccc(F)cc2)[C@@H](C)CN1C(=O)c1cc2c(C(=O)C(=O)N(C)C)cn(C)c2cc1Cl`: the Potency result is “inactive”.

In the case of `Cc1cn[nH]c1`, the Potency entry was “inactive”.

For the molecule `Cc1n[nH]c(C)c1Cc1sc2c(c1C(=O)N1C[C@H](O)CO1)c(=O)n(C)c(=O)n2CC(C)C`, the Potency result was “inactive”.

With `CCCc1nn(C)c2c(=O)[nH]c(-c3cc(S(=O)(=O)N4CCN(C)CC4)ccc3OCC)nc12`, the Potency entry was “inactive”.

For the molecule `NNCCc1ccccc1`, the Potency entry was “inactive”.

The subject of the next experiment is Es-2. Described as above. The conditions noted are these: Gynecologic cancer cell panel viability, ATPlite luminescence, 48 h; series mostly up to 57.5 µM. The gist of the method: as §1
As to `CN(C)c1ccc(C2Nc3ccc4ccccc4c3C3=C2C(=O)CC(C)(C)C3)cc1Br` (configuration not stated), the Potency entry was “inactive”.

Consider `COc1ccc2nc(S(=O)Cc3ncc(C)c(OC)c3C)[nH]c2c1` (configuration not stated), for which the Potency entry was “inactive”.

Take `CCC(C)n1ncn(-c2ccc(N3CCN(c4ccc(OC[C@H]5CO[C@](Cn6cncn6)(c6ccc(Cl)cc6Cl)O5)cc4)CC3)cc2)c1=O` (some centres not stated): the Potency entry was “inactive”.

Regarding `Cc1ccnc(NS(=O)(=O)c2ccc(NC(=O)Nc3ccc(S(=O)(=O)Nc4nccc(C)n4)cc3)cc2)n1`, the Potency result is “inactive”.

Regarding `OC(CN1CCC(Cc2ccc(F)cc2)CC1)c1ccc(Cl)cc1` (configuration not stated), the Potency entry is “inactive”.

Take `NC(=O)c1cnccn1`: the Potency result was “inactive”.

Regarding `CC[C@@H](C)[C@H](NC(=O)[C@H](CC1CCCCC1)NC(=O)c1ccno1)C(=O)N1CCC2(CCc3ccccc32)CC1`, the Potency entry was “inactive”.

On to `Cc1ccc(N(CC2=NCCN2)c2cccc(O)c2)cc1`, for which the Potency result is “inactive”.

Regarding `C[C@@H]1CN(Cc2ccc(F)cc2)[C@@H](C)CN1C(=O)c1cc2c(C(=O)C(=O)N(C)C)cn(C)c2cc1Cl`, the Potency result is “inactive”.

Turning to `Cc1cn[nH]c1`, the Potency result is “inactive”.

`Cc1n[nH]c(C)c1Cc1sc2c(c1C(=O)N1C[C@H](O)CO1)c(=O)n(C)c(=O)n2CC(C)C`: the Potency entry was “inactive”.

On to `CCCc1nn(C)c2c(=O)[nH]c(-c3cc(S(=O)(=O)N4CCN(C)CC4)ccc3OCC)nc12`, for which the Potency result was “inactive”.

On to `NNCCc1ccccc1`, for which the Potency result is “inactive”.
